According to PubChem BioAssay:

Legend:
[1] = test system: Human papillomavirus type 1a protein E7 (residues 44-93); assay: HPV1a E7 fragment binders on microarrays, primary screen, biochemical, small-molecule microarray, residues 44-93, 635 nm fluorescence (AID 1108); conditions: small-molecule microarray binding, fluorescence 635 nm; higher = more signal;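 further: E7 fragment applied at 1 µg/mL in TBST for 1 h at 4 C; score combines spot fluorescence with its signal to noise ratio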
[2] = modulators of HCV replicon luciferase signal, primary screen, HCV replication inhibitor project, Huh7 cells, luciferase reporter (AID 1109); conditions: 48 h, higher = more signal;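 further: huh7 hepatoma cells harbouring a luciferase neomycin HCV replicon reporter; luciferase luminescence as measure of HCV replicon replication; test concentration not given here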
[3] = biological target: Left-right determination factor 2 (Homo sapiens) (UniProt O00292); assay: LEFTY2 binders on small-molecule microarrays, primary screen, biochemical, small-molecule microarray, 635 nm fluorescence scan (AID 1110); conditions: LEFTY2 binding, higher = more signal
[4] = biological target: Calmodulin-1 (Homo sapiens) (UniProt P0DP23); assay: CALM1 binders on microarrays, EGTA buffer, profiling panel, biochemical, small-molecule microarray, Cy5-labelled CALM1 (AID 1111); conditions: Cy5-CALM1 binding fluorescence, higher = more signal;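 further: labelled calmodulin applied in Tris saline Tween buffer holding calcium plus EGTA and DTT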
[5] = biological target: Calmodulin-1 (Homo sapiens) (UniProt P0DP23); assay: calcium-bound CALM1 binders on microarrays, profiling panel, artefact control for SMM control-protein annotation, biochemical, small-molecule microarray, Cy5-labelled CALM1, plus calcium (AID 1112); conditions: Cy5-CALM1 binding fluorescence, higher = more signal;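 further: score merges spot fluorescence with signal to noise from triplicate slides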
[6] = small-molecule microarray binders of probe aWnt5a, primary screen, biochemical, biotinylated probe, 635/667 nm fluorescence (AID 1113); conditions: higher = more signal;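 further: score merges 667 nm fluorescence intensity with signal-to-noise per printed feature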
[7] = small-molecule microarray binders of probe aShh, primary screen, biochemical, biotinylated probe, 635/667 nm fluorescence (AID 1114); conditions: higher = more signal;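 further: probe is biotin-labelled aShh protein from a stem cell growth factor screen; measures binding of labelled protein to compounds printed on the slide; score merges feature fluorescence at 667 nm with signal-to-noise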
[8] = small-molecule microarray binders of probe aNog, primary screen, biochemical, biotinylated probe, 635/667 nm fluorescence (AID 1115); conditions: higher = more signal;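 further: probe is biotinylated aNog protein used at 0.15 µg/mL for 1 h at 4 C; z-score combines 667 nm fluorescence of each spot with its signal to noise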
[9] = biological target: Torsin-1A-interacting protein 1 (Homo sapiens) (UniProt Q5JTV8); assay: LAP1 binders from COS7 cell lysate, primary screen, small-molecule microarray, 635/667 nm fluorescence (AID 1116); conditions: COS7-hLAP1 lysate binding, 635 nm fluorescence, higher = more signal
[10] = biological target: Alpha-bungarotoxin (Bungarus multicinctus) (UniProt P60615); assay: alpha-bungarotoxin binders on microarray, profiling panel, artefact control for SMM control protein annotation, biochemical, small-molecule microarray, Alexa647 label, 635/667 nm fluorescence (AID 1117); conditions: alpha-BTX-A647 binding fluorescence, higher = more signal
Alpha-bungarotoxin (Bungarus multicinctus), sequence (P60615 whole entry, looked up): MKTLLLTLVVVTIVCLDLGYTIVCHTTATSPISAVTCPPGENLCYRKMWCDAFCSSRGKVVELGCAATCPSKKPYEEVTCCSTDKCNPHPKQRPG

Torsin-1A-interacting protein 1 (Homo sapiens), sequence (Q5JTV8 whole entry, looked up): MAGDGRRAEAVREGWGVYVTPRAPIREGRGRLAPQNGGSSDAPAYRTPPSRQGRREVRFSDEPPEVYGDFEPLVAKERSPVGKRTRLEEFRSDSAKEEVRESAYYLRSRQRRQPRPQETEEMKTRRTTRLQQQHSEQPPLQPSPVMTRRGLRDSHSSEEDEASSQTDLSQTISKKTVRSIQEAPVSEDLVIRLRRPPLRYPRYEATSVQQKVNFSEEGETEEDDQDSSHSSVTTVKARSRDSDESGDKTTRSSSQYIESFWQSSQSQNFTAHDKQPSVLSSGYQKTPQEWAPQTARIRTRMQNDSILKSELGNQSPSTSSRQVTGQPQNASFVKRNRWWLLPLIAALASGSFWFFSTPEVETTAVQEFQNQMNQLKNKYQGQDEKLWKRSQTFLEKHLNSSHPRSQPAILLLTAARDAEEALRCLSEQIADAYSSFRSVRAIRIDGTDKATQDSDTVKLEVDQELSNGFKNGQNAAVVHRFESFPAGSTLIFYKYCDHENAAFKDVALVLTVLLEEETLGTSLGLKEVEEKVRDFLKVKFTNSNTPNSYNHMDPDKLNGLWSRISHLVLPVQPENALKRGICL
Left-right determination factor 2 (Homo sapiens), sequence (O00292 whole entry, looked up): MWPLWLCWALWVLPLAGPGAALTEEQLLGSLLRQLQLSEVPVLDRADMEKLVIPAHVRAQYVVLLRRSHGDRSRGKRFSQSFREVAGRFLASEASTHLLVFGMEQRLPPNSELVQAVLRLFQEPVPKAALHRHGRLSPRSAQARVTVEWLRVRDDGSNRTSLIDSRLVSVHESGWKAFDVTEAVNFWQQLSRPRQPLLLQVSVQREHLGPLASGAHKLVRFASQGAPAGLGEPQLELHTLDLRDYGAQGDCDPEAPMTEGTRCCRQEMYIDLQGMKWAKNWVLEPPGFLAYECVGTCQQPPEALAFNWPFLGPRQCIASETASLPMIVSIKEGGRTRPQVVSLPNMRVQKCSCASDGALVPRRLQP

SMILES | composite z-score [1] | z-score [2] | composite z-score [3] | composite z-score [4] | composite z-score [5] | composite z-score [6] | composite z-score [7] | composite z-score [8] | composite z-score [9] | composite z-score [10]
NC(=O)NCC#Cc1ccc2c(c1)[C@]1(C(=O)N2)[C@H](C(=O)N2CCN(c3ncccn3)CC2)[C@H]2C(=O)O[C@H](c3ccccc3)[C@H](c3ccccc3)N2[C@@H]1c1ccc(O)cc1 | 1.23 | -0.437 | 0.728 | 0.313 | -0.156 | 0.108 | 0.296 | -0.524 | 0.498 | 0.677
COc1ccc(CCNC(=O)[C@@]2(Cc3ccccc3I)c3ccccc3C(=O)N(C3CCCCC3)[C@H]2c2ccc(CO)cc2)cc1 | 1.3 | -3.2 | -0.425 | 0.902 | 0.609 | -0.0721 | -0.0626 | -0.158 | 0.0805 | 0.678
C=C(COC)C(=O)CC[C@@H](OC(C)=O)c1cccc(OCCO)c1 | -0.297 | -2.41 | -0.278 | -0.582 | -0.909 | -0.0403 | -0.214 | -0.0827 | 0.578 | -0.485
O=C(NCc1ccc(F)cc1)[C@H]1C[C@H]2C(=O)NCC(=O)N2[C@H]1c1ccc(O)cc1 | 1.03 | -0.0497 | 0.887 | -0.449 | 0.0871 | -0.0684 | -0.0553 | -0.132 | 0.605 | -0.144
CCOC(=O)C[C@H]1[C@H](OC(=O)Cc2ccc3c(c2)OCO3)[C@@H](NC(=O)C2CCCCC2)c2cc(OCCCO)ccc2N1C(=O)c1ccccc1 | 0.232 | -0.509 | -0.684 | 0.379 | 0.389 | -0.1 | -0.147 | -0.272 | 0.653 | 0.262
C=C[C@@H](CO)N(Cc1ccc(OC)cc1)S(=O)(=O)c1ccc(Br)cc1 | 0.19 | -1.25 | 0.211 | -0.0366 | -0.213 | 0.0377 | -0.0709 | -0.201 | 0.572 | -0.0436
O=C(NCCN1CCOCC1)[C@@H]1c2ccccc2C(=O)N(Cc2ccccc2Cl)[C@H]1c1ccc(CO)cc1 | -0.388 | -0.786 | -0.341 | -0.635 | -0.725 | 0.0491 | -0.471 | 0.414 | -0.815 | 0.27
CCOC(=O)C[C@H]1[C@H](OC(=O)c2cc3ccccc3oc2=O)[C@@H](NC(=O)CC(C)C)c2cc(OCCCO)ccc2N1C(=O)c1ccc2ccccc2n1 | 1.05 | -0.359 | 0.643 | -0.134 | -0.35 | -0.152 | -0.154 | -0.143 | 0.0785 | 0.643
COC(=O)C(CC#Cc1ccc2c(c1)[C@]1(C(=O)N2)[C@H](c2ccc(O)cc2)N2[C@H](c3ccccc3)[C@H](c3ccccc3)OC(=O)[C@H]2[C@@H]1C(=O)NC[C@H](O)c1ccccc1)C(=O)OC | 0.829 | -1.04 | 0.337 | 0.175 | -0.102 | -0.0606 | -0.0709 | 0.0169 | 1.24 | 0.624
O=C1O[C@@H](c2ccccc2)[C@@H](c2ccccc2)N2[C@@H](c3ccc(O)cc3)[C@]3(C(=O)Nc4ccc(C#CCCO)cc43)[C@@H](C(=O)N3CCN(c4ncccn4)CC3)[C@H]12 | 0.99 | -0.671 | 0.787 | -0.587 | -0.948 | -0.512 | -0.232 | 0.498 | 0.255 | 0.101
COc1cc(NN2C(C(O)c3ccco3)C=CC3C(=O)N(C)C(=O)C32)cc(OC)c1OC (stereo not given) | 0.02 | -0.0965 | 0.173 | 0.723 | -0.0913 | 0.107 | 0.394 | 0.415 | 0.447 | 0.509
CN(C)C(=O)[C@@]1(Cc2ccccc2)N=C(c2ccc(OCCCO)cc2)O[C@H]1c1ccccc1 | 0.508 | -1.76 | -0.469 | 1.58 | 0.972 | 0.217 | 0.0654 | -0.332 | 1.44 | 0.907
CCOC(=O)C[C@H]1[C@H](OC(=O)c2ccc(C(=O)c3ccccc3)cc2)[C@@H](NC(=O)CC(C)C)c2cc(OCCCO)ccc2N1C(=O)c1ccccc1 | 1.3 | -1.12 | 0.53 | 0.735 | -0.165 | -0.0758 | -0.167 | -0.0927 | 0.537 | 0.741
COC(=O)[C@@]1(Cc2ccc(F)cc2)[C@H]2c3cc(C(=O)N4CCCC4)n(CCc4c[nH]c5ccccc45)c3C[C@H]2CN1C(=O)c1ccccc1 | 1.42 | -1.52 | 0.304 | 1.45 | 1.31 | 0.0718 | 0.582 | 2.08 | 1.63 | 1.89
[N-]=[N+]=Nc1ccccc1[C@H]1OC(c2ccc(OCCCO)cc2)=N[C@@]1(Cc1ccccc1)C(=O)NCCN1CCOCC1 | 0.632 | -1.85 | 0.331 | 2.07 | 0.469 | 0.248 | 0.171 | -0.61 | 0.998 | 1.8
CCOC(=O)C[C@H]1[C@H](OC(=O)Cc2ccc3c(c2)OCO3)[C@@H](NC(=O)c2ccc3ccccc3n2)c2cc(OCCCO)ccc2N1C(=O)c1ccc2ccccc2n1 | 0.0977 | -1.63 | 0.464 | 0.509 | -0.0205 | -0.0512 | 0.0048 | -0.115 | 0.0995 | 0.406
C=CCC(OC(C)=O)[C@@H]1[C@@H](N(Cc2ccc(-c3cccc(C(F)(F)F)c3)o2)C(=O)Cc2ccc(OC)cc2)c2cc(OCCCO)ccc2N1C(=O)c1ccc(-c2ccccc2)cc1 (stereo not given in full) | -0.433 | 0.278 | -0.164 | -0.364 | -0.341 | 0.0079 | -0.0793 | -0.577 | -0.205 | 1.13
CC(C)N1C(=O)C[C@@](C(=O)NC2CC2)(c2ccc([N+](=O)[O-])cc2)[C@H]1c1ccc(CO)cc1 | 1.3 | -1.2 | -1.15 | -0.673 | -0.606 | -0.0934 | -0.0709 | -0.566 | -0.315 | 0.181
C[N+](C)(C)CCCCCCNC(=O)[C@@H]1C[C@@H]2C(=O)N3CCC[C@H]3C(=O)N2[C@@H]1c1ccc(O)cc1 | 0.279 | 0.501 | 0.994 | -0.31 | -0.887 | -0.0239 | -0.138 | -0.29 | 0.531 | 0.341
COC(=O)c1c(CC[C@@H](CO)NC(=O)N[C@@H](C)Cn2cc(-c3ccccn3)nn2)oc(C(C)=O)c1C(=O)OC | 0.683 | 0.51 | 0.328 | -0.063 | -1.06 | -0.0981 | 0.123 | -0.0926 | 0.237 | -0.715
C=C(C(=O)CC[C@H](OC(=O)c1ccccc1-c1ccccc1C(=O)O)c1cccc(OCCO)c1)C(C)C | -0.304 | -1.73 | -0.103 | -0.119 | -0.409 | -0.184 | -0.0605 | -0.1 | -0.126 | 0.436
